Source: the supplement of paper PMC6279402
Counter-ions that a name gives are not always drawn. ± gives the standard deviation of the averaged measurements.

What follows are compounds tested on A549 (assay: relative viability (normalised to negative control = 1, bortezomib = 0) (fraction); higher = less cytotoxic). Conditions: inflammatory serum-free RHB-A with cytokines + LPS; 5 d + 24 h CellTiter-Blue; compound 300 nM; GSK126 pretreatment: 5 uM GSK126.

SMILES | relative viability
O=C(c1ccc(/C=C/c2n[nH]c3ccccc23)cc1)N1CCNCC1 | 0.957 ± 0.065
Cc1cn(-c2cc(NC(=O)c3ccc(C)c(Nc4nccc(-c5cccnc5)n4)c3)cc(C(F)(F)F)c2)cn1 [Nilotinib] | 1.14 ± 0.17
CC1(COc2ccc3c(c2)ncn3-c2ccc3cccc(N4CCC(N)CC4)c3n2)COC1 | 1.3 ± 0.087
Cc1[nH]c(/C=C2\C(=O)Nc3ccccc32)c(C)c1CCC(=O)O | 0.786 ± 0.08
COc1cc2nccc(Oc3ccc(NC(=O)Nc4ccc(F)cc4F)c(F)c3)c2cc1OC | 0.916 ± 0.12

Same assay, conditions: inflammatory serum-free RHB-A with cytokines + LPS; 5 d + 24 h CellTiter-Blue; compound 300 nM; GSK126 pretreatment: none (vehicle)

SMILES | relative viability
CC[C@]1(O)C[C@@H]2CN(CCc3c([nH]c4ccccc34)[C@@](C(=O)OC)(c3cc4c(cc3OC)N(C)[C@H]3[C@@](O)(C(=O)OC)[C@H](OC(C)=O)[C@]5(CC)C=CCN6CC[C@]43[C@@H]65)C2)C1 [Vinblastine sulfate salt; Vinblastine sulfate] | 0.255 ± 0.022
NCC(=O)CCC(=O)O [Aminolevulinic acid hydrochloride; Aminolevulinic acid] | 0.981 ± 0.053
CCN(CCO)CCCOc1ccc2c(Nc3cc(CC(=O)Nc4cccc(F)c4)[nH]n3)ncnc2c1 [AZD1152-HQPA(Barasertib)] | 0.696 ± 0.037
COc1ccc(S(=O)(=O)N(C(C)=O)c2ccccc2/C=C/c2cc[n+]([O-])cc2)cc1 | 0.623 ± 0.056
CC[C@@]1(O)C(=O)OCc2c1cc1n(c2=O)Cc2cc3c(CN(C)C)c(O)ccc3nc2-1 [Topotecan HCl; Topotecan hydrochloride] | 0.221 ± 0.038
CC[C@@H]1C(=O)N(C)c2cnc(Nc3ccc(C(=O)NC4CCN(C)CC4)cc3OC)nc2N1C1CCCC1 | 0.215 ± 0.02
CN(C)C/C=C/C(=O)Nc1cc2c(Nc3ccc(F)c(Cl)c3)ncnc2cc1O[C@H]1CCOC1 [BIBW2992; BIBW2992(Tovok)] | 0.328 ± 0.052
O=C(O)c1ccc2c(c1)nc(Nc1cccc(Cl)c1)c1ccncc12 | 0.839 ± 0.12
Nc1nc(Cl)nc2c1ncn2[C@@H]1O[C@H](CO)[C@@H](O)[C@@H]1F [Clofarabine] | 0.256 ± 0.027
O=c1cc(-c2cccc3c2Sc2ccccc2S3)oc(N2CCOCC2)c1 | 0.875 ± 0.069
CC(C)CC(=O)Nc1n[nH]c2c1CN(C(=O)C1CCN(C)CC1)C2(C)C | 0.787 ± 0.033
O=C(Nc1ccc(OC(F)(F)F)cc1)c1sccc1NCc1ccnc2ccccc12 | 1.2 ± 0.036
Cc1cc(Nc2nc(N[C@@H](C)c3ncc(F)cn3)ncc2Cl)[nH]n1 | 1.13 ± 0.017
CO[C@H]1C[C@@H]2CC[C@@H](C)[C@@](O)(O2)C(=O)C(=O)N2CCCC[C@H]2C(=O)O[C@H]([C@H](C)C[C@@H]2CC[C@@H](OC(=O)C(C)(CO)CO)[C@H](OC)C2)CC(=O)[C@H](C)/C=C(\C)[C@@H](O)[C@@H](OC)C(=O)[C@H](C)C[C@H](C)/C=C/C=C/C=C/1C [CCI-779; Temsirolimus] | 0.531 ± 0.028
COc1c2occc2cc2ccc(=O)oc12 [Methoxsalen] | 0.906 ± 0.057
COc1ccc(-c2ccc3c(N4CCOCC4)nc(N4C[C@@H](C)O[C@@H](C)C4)nc3n2)cc1CO | 0.515 ± 0.086
COc1cc2c(Oc3ccc4[nH]c(C)cc4c3F)ncnc2cc1OCCCN1CCCC1 [Cediranib(AZD2171)] | 0.996 ± 0.051
Cn1c(=O)n(-c2ccc(C(C)(C)C#N)cc2)c2c3cc(-c4cnc5ccccc5c4)ccc3ncc21 | 0.21 ± 0.0091
Nc1nc(Nc2ccc(S(N)(=O)=O)cc2)nn1C(=O)c1c(F)cccc1F | 1.07 ± 0.099
Oc1cccc(-c2nc(N3CCOCC3)c3oc4ncccc4c3n2)c1 | 0.127 ± 0.025
CC(C)n1nc(-c2cc3cc(O)ccc3[nH]2)c2c(N)ncnc21 | 0.431 ± 0.043
Cn1cc(C2=C(c3ccc(Cl)cc3Cl)C(=O)NC2=O)c2ccccc21 | 0.802 ± 0.05
O=C1NC(=O)/C(=C/c2ccc(-c3ccc(F)cc3O)o2)S1 | 0.839 ± 0.1
CC1=C(/C=C/C(C)=C/C=C/C(C)=C/C(=O)O)C(C)(C)CCC1 [Retinoic acid; Tretinoin; 13-cis-retinoic acid] | 1.14 ± 0.064
Cc1cc(C(=O)NOCCO)c(Nc2ccc(I)cc2F)n(C)c1=O | 0.0366 ± 0.01
C[C@@H](Oc1cc(-n2cnc3ccc(CN4CCN(C)CC4)cc32)sc1C(N)=O)c1ccccc1C(F)(F)F | 0.363 ± 0.072
O=c1[nH]cc(F)c(=O)[nH]1 [5-Fluorouracil; Fluorouracil] | 0.924 ± 0.026
O=C(c1ccc(OCCN2CCCCC2)cc1)c1c(-c2ccc(O)cc2)sc2cc(O)ccc12 [Raloxifene HCl; Raloxifene hydrochloride] | 0.987 ± 0.058
